Source: PubChem
FLuc counter – counter-screen for miR-21 project: firefly luciferase inhibitors or activators | 360,000 tested, 6.9% active | AID 588342 | P08659 | Potency, µM (titrated, usually from 57.5 µM), without a hit: top-dose activity change, negative = inhibition, most hits filed as inhibitors | purified FLuc, Km substrates, luminescence inhibition;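 note: plate controls were vehicle for no effect and reference inhibitor for full effect; nearly all actives have a fitted effect of over 55% in size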
Target sequence (P08659 whole entry, looked up): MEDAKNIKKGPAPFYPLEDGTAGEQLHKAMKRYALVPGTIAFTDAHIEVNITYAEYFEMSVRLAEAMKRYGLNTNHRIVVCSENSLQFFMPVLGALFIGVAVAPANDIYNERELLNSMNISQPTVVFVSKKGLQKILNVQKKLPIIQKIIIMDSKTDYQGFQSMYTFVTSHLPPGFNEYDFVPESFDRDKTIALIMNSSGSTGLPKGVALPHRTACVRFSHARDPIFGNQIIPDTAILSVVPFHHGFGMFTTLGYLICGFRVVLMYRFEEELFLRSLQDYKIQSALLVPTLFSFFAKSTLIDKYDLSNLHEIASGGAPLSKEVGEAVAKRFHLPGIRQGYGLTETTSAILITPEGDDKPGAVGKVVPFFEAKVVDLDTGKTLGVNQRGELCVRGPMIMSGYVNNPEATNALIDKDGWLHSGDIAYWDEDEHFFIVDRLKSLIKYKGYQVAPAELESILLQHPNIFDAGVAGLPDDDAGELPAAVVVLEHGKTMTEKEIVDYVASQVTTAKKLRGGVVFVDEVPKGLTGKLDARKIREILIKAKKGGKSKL
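Biochemical qHTS of compounds, final roughly 60 µM downward over six points, against 10 nM purified firefly luciferase using Km concentrations of substrates (10 uM D-luciferin, 10 uM ATP) in Tris acetate pH 7.5 buffer; luminescence output.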
ELG1 genotoxic – genotoxicity induction in ELG1-luciferase HEK293T cells; Potency, µM (series often up to 46 µM), for inactives: at the top dose activity change, positive = activation, most hits filed as activators; HEK293T ELG1-luciferase reporter, luminescence, 16 h; 330,000 tested, 1.3% active; note: % of control where 0% means no effect; nearly all actives have a fitted effect of over 60% in size
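Screening used a luciferase reporter fused to human ELG1 in HEK293T cells. Luminescence was read on a CCD plate imager after 16 hr exposure and 30 min ONE-Glo incubation.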
NPC1 prom act – activators of NPC1 promoter. Huh7 NPC1 promoter luciferase reporter, 24 h. AID 485313. 320,000 tested, 2.4% active. Potency, µM (doses to about 9.22 µM), for the others: at the highest dose activation, usual class: activators; note: % of control where 0% means no effect; nearly all actives have a fitted effect of over 60% in size
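Cells: Huh7 expressing luciferase under the NPC1 promoter, 1500/well. Seeded 2 h, compound added, incubated 24 h at 37 °C. Luciferase reagent, 10 min ambient, then luminescence.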
SMN2 splice up – SMN2 splice variant enhancement; HEK293 SMN2-luciferase splicing reporter, luminescence, 30-36 h; Potency, µM (titrated, usually from 46.1 µM), inactives show at the top dose activity change, positive = activation, actives largely listed as activators; 210,000 tested, 2.8% active; AID 1458; note: % of control where 0% means no effect; nearly all actives have a fitted effect of over 55% in size
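HEK293 cells carry an SMN2 minigene-luciferase reporter in which exon 7 inclusion puts luciferase in frame. Cells were seeded at 2000 cells/well, attached for 10-12 hours, then exposed to compounds for 30-36 hours at 37C before ONE-Glo luminescence.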
Rab9 prom act – Rab9 promoter activation. Huh7 Rab9 promoter-luciferase reporter, luminescence, 24 h. Potency, µM (highest dose often 9.22 µM), without a hit: at the highest dose activation, negative = inhibition, usual class: activators. 320,000 tested, 2.8% active. AID 485297; note: % of control where 0% means no effect; nearly all actives have a fitted effect of over 60% in size
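Cell-based reporter: Huh7 stable for Rab9 promoter-driven luciferase, plated in reduced-serum medium with 10% FBS at 1500 cells/well, compound-treated 24 h at 37 °C, luminescence read after 10 min reagent.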
The depositor's hits bear a star; u = inconclusive; x = no result given; [ ] = another dose, or the depositor's remark. Only some compounds are listed: those with a hit (about 7.4% of all), similar ones and a draw of the others. Calls come from the whole dose curve; as a rule, active = well fitted curve in the direction sought with a large enough effect; inconclusive = small, poorly fitted or top-dose-only effect, or another doubt; inactive = no such curve, though single readings can be large; an effect the other way counts as inactive or inconclusive. Potency is the fitted concentration of half-maximal effect.

SMILES	FLuc counter	ELG1 genotoxic	NPC1 prom act	SMN2 splice up	Rab9 prom act
N/C(=N\OC(=O)c1cc(Cl)ccc1Cl)c1cccnc1	9.53µM*	20.6µM*	14.0%	u	u
COC(=O)c1ccc(NC(=O)CCc2c(C)nn(-c3ccc(N4CCOCC4)nn3)c2C)cc1	19µM*	x	x	x	x
CN1CCC[C@H]1CCNC(=O)c1c(-c2ccsc2)sc2ccccc12	x	0.0%	x	x	x
O=c1[nH]c(-c2ccc(O)cc2)nc2scc(-c3cccs3)c12	10.7µM*	u	2.82µM*	x	2µM*
COc1ccc(C2=NNC(c3cc(Cl)cc4c3OCOC4)C2)c(O)c1 (configuration not stated)	13.5µM*	-4.5%	-0.4%	-66.9%	-0.2%
COc1ccc(NC(=O)N2CC3(CCNCC3)C2)cc1	x	x	x	7.7%	x
Nc1nc(-c2ccc3c(c2)CCO3)cs1	u	18.7%	17.8%	10µM*	u
O=C(O)COc1ccccc1/C=N/NC(=O)CSc1nnc(SCc2ccc(Cl)cc2)s1	9.53µM*	-3.1%	13.5%	x	5.4%
CCOC(=O)C1=C(C)N(c2ccc(C)cc2)C(=O)/C1=C\c1ccc(O)c(OC)c1	-11.3%	2.5%	-13.2%	x	-7.8%
CCOC(=O)CNC(=O)CSc1nc(-c2cccc(C)c2)ns1	23.9µM*	-4.0%	2.4%	5.1%	6.0%
O=C(Nc1ccc(F)c(Cl)c1)C1CCCN1S(=O)(=O)c1ccc(F)cc1 (configuration not stated)	-8.9%	x	x	-40.4%	x
Cc1cc(NC(=O)c2ccccc2[N+](=O)[O-])ccc1Br	16.9µM*	u	28.5%	26.5%	u
Nc1nc(-c2ccccc2)c(N=Nc2ccccc2Cl)s1	u	3.2%	-1.6%	-15.5%	-2.2%
CNC(=O)NC(=O)C(C)OC(=O)c1c2c(nc3ccccc13)/C(=C/c1cccs1)CC2 (configuration not stated)	6.01µM*	-16.7%	-32.1%	u	-33.8%
O=Cc1cn(-c2ccccc2)nc1-c1cc2ccccc2oc1=O	-1.1%	5.4%	11.9%	-18.1%	13.1%
Cc1ccccc1OCc1nnc(SCC(=O)Nc2ccc3c(c2)OCO3)n1C	1.1%	15.8%	-3.0%	-10.5%	-5.5%
COc1ccc(-c2noc(CN(C(=O)c3cc(OC)c(OC)cc3OC)C(C)C)n2)cc1	-4.7%	x	x	-6.1%	x
Cc1ccc(C(=O)COC(=O)C(C)N2C(=O)C3C4C=CC(C4)C3C2=O)cc1C (configuration not stated)	13.5µM*	2.3%	-3.5%	x	-0.5%
CCOc1ccc2nc(N3CCCC(C(=O)N4CCN(CC)CC4)C3)sc2c1 (configuration not stated)	21.3µM*	12.6%	u	u	u
CC(NC(=O)c1cc(S(=O)(=O)N2CCCC2)cn1C)c1ccccc1 (configuration not stated)	0.7%	-0.5%	-1.7%	x	-2.8%
Cc1c(C(=O)Nc2ccccc2)sc2nc(-c3cc4ccccc4oc3=O)[nH]c(=O)c12	-14.4%	x	x	x	x
O=C(Nc1cccc(NC(=O)c2ccco2)c1)c1ccc2c(c1)OCO2	15.1µM*	0.3%	2.6%	3.0%	-5.0%
CCOC(=O)c1cc2cc(OC)ccc2[nH]1	12µM*	u	3.55µM*	-2.6%	3.98µM*
COc1ccccc1Nc1ccc(Nc2ccccc2OC)nn1	9.53µM*	u	u	x	u
COc1ccc(C(=O)COC(=O)c2ccn(C)n2)cc1	16.9µM*	u	3.55µM*	x	u
SMILES	FLuc counter	ELG1 genotoxic	NPC1 prom act	SMN2 splice up	Rab9 prom act
CN1CCCN(C(=O)c2ccc(Br)s2)CC1	2.0%	2.4%	-1.0%	x	3.4%
COc1cc(N=Nc2ccc3ccccc3c2)ccc1O	5.36µM*	11.6µM*	3.16µM*	x	u
O=C(NCC1CCCN1S(=O)(=O)c1ccccc1)C(=O)NC1CC1 (configuration not stated)	4.2%	0.2%	-5.0%	x	-2.0%
CC(C)C(=O)Nc1ccc2nc(SCC(=O)N3CCCC3)sc2c1	-1.3%	x	x	x	x
CCCCS(=O)(=O)c1nc(-c2ccc(Br)cc2)cc(-c2ccccc2)c1C#N	1.7%	x	x	-109.4%	x
CC(C)(C)c1cc(NC(=O)c2ccco2)no1	5.36µM*	1.3µM*	1.78µM*	x	0.631µM*
CCOc1ccc(NC(=S)N2CCC(NC(=O)C3CCCCC3)CC2)cc1	3.6%	-1.4%	-2.4%	x	0.0%
CCOc1ccc(NC(=O)Nc2ccccc2C(N)=O)cc1	1.2µM*	2.0%	7.7%	5.5%	0.0%
